# Compound activity from PubChem.
# Pf growth 96h = P. falciparum growth inhibition at 96 hours. P. falciparum luciferase reporter growth, 96 h. Potency, µM (titrated, usually from 28.7 µM), without a hit: at the highest dose activity change, negative = inhibition, hits mostly inhibitors. hit rate 6.9% among 320,000. AID 504834; also: potency is read from the fitted curve at half-maximal effect; % is scaled to controls: 0 for no effect and ±100 for the full control effect
#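 Two-generation exposure (96 h) targets delayed-death phenotype. Reporter parasites carrying integrated firefly luciferase, in red cells at 2% hematocrit and 0.05% parasitemia final, kept at 37 C, 5% CO2; luminescence loss indicates inhibition.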
# Shiga toxin inh = blocks Shiga toxin action in Vero cells | Vero cells, Shiga toxin protein synthesis inhibition reporter | inhibition, % at 38.7 µM | hit rate 9.2% among 290,000 | AID 2315; in the data active = inhibition mostly above about 28%, no sharp cut-off; inactive = mostly below about 43%; also: 0% is about no effect
# Pf growth 48h = inhibits P. falciparum growth in the first generation, 48 h | P. falciparum luciferase growth in erythrocytes, 48 h | Potency, µM (doses to about 28.7 µM), for inactives: at the top dose activity change, negative = inhibition, hits mostly inhibitors | hit rate 5.9% among 310,000 | AID 504832; also: potency is read from the fitted curve at half-maximal effect; % is scaled to controls: 0 for no effect and ±100 for the full control effect
#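 Compounds are pin-transferred into medium, infected erythrocytes (2% hematocrit, 0.1% parasitemia final) are added, and plates sit one parasite generation at 37 C in 5% CO2. Detection reagent is then added and luminescence measured.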
# Cycloheximide cs = counter-screen for Shiga toxin inhibitors: cycloheximide protein synthesis inhibition. hit rate 12% among 300,000. cell reporter, cycloheximide protein synthesis inhibition counterscreen. max response, %. AID 2314; in the data active = max response mostly above about 13%, no sharp cut-off; inactive = mostly below about 14%; also: read at 38.3 µM for the half of the compounds with a filed dose; 0% is about no effect
# NS1 function inh = influenza NS1 inhibition. AID 2326. Potency, µM (highest dose often 46.1 µM), without a hit: top-dose activity, positive = more growth. hit rate 0.4% among 270,000; calls by dose curve; also: potency is read from the fitted curve at half-maximal effect; actives are rising curves; nearly all actives have a fitted effect of over 50% in size
#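 Compounds were scored for reversing the slow growth caused by influenza A NS1 in S. cerevisiae, measured by optical density at 600 nm. Assay medium contained 2% galactose at pH 6.0; NS1-free yeast of the same strain were the positive control.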
# * marks the source's active call; other numbers are inactive results; i = inactive; ? = inconclusive; nt = no result given; + = active, no number; [ ] = dose if it differs, or a comment. Only some compounds are listed: those with a hit (about 21% of all), similar ones and a draw of the others. Unless noted, calls follow the shape of the dose curve; as a rule, active = well fitted inhibition curve with a large enough effect; inconclusive = small, poorly fitted or top-dose-only effect, or another doubt; inactive = no such curve, though single readings can be large or run the other way.
SMILES,Pf growth 96h,Shiga toxin inh,Pf growth 48h,Cycloheximide cs,NS1 function inh
C/C=C(\C)C(=O)Nc1cccc(C2=NOC3(C2)C[C@H](C(N)=O)N(C(=O)CC#N)C3)c1 (some centres undefined),7.0%,-2.0,7.3%,-0.7,3.4%
COC(=O)c1c(NC(=O)CN2CCN(c3ccccc3OC)CC2)c2c(C)cccc2n1C,-17.9%,-5.6,nt,-1.9,-16.4%
CCN(CC)C(=O)CSC1=N/C(=C/c2ccco2)C(=O)N1c1ccc(OC)c(Cl)c1,?,-4.6,?,-1.9,8.6%
NNC(=O)c1ccc2nc(-c3ccc(Br)cc3)cn2c1,-64.9%,57.1,?,30.3*,nt
CCOc1ccc(-c2nn3c(-c4ccc(OC)cc4)nnc3s2)cc1,?,-8.9,1.7%,1.5,0.9%
CC(C)C(=O)Nc1nnc(SCc2cccc(F)c2)s1,-3.1%,48.8*,-5.5%,13.6*,nt
O=C1c2[nH]nc(-c3ccccc3O)c2C(c2ccccc2)N1Cc1ccco1 (centres undefined),?,-5.2,11.7µM*,-1.4,nt
CC1=C(C(=O)OCc2ccc3c(c2)OCO3)C(c2ccccc2)NC(=O)N1 (centres undefined),-18.2%,-25.5,nt,-4.7,-22.2%
O=C(NNC(=O)c1ccc(-c2ccccc2)cc1)c1ccccc1,?,67.0*,94.0%,20.4*,5.2%
Cc1cc(N/N=C/c2cccc(Br)c2)nc2ccccc12,39.4%,23.8*,?,33.4*,-8.7%
O=c1n(-c2ccc(Br)cc2)cnn1-c1ncccc1[N+](=O)[O-],93.8%,91.5*,53.8%,31.3*,3.1%
Cc1ccc(NC(=O)C2CCN(c3cnccn3)CC2)cc1C,14.1%,-10.6,-12.8%,-1.1,-4.7%
O=C(CSc1nc2ccccc2c(=O)n1-c1ccccc1)NCc1ccc2c(c1)OCO2,?,-13.8,?,-4.1,-5.0%
O=C(COc1ccccc1)Nc1cccc(-c2nnc(-c3ccccc3)o2)c1,nt,71.5*,-11.9%,19.7*,-51.0%
CC(C)(C)c1ccc(-c2nc(SCC(=O)Nc3ccc(Cl)cc3)[nH]c(=O)c2C#N)cc1,nt,32.3,nt,1.7,nt
O=C(NC(n1ccc(=O)[nH]c1=O)C(Cl)(Cl)Cl)C12CC3CC(CC(C3)C1)C2 (centres undefined),5.9%,-8.2,2.0%,0.7,-6.7%
O=C(COC(=O)c1cccnc1Cl)Nc1cccc(S(=O)(=O)N2CCCCC2)c1,75.6%,1.4,14.5%,22.1,nt
Cc1ccc(-c2nc(=S)c3c(n2Cc2ccco2)CC(C)(C)OC3)cc1,8.28µM*,18.4,?,7.0,12.3%
CCCNC(=O)Cn1c2ccccc2c2nc(=O)cc(C)n21,8.28µM*,-13.0,nt,2.3,-5.6%
COc1ccc(-c2sc3ccc(N4CCOCC4)cc3c2-c2ccc(OC)c(F)c2)cc1,6.57µM*,-4.6,14.7µM*,1.7,8.2%
O=C(Cc1cccs1)NCc1ccc(Cl)cc1Cl,?,104.5*,-98.1%,41.8*,-19.3%
N#Cc1ncc(C(F)(F)F)cc1Sc1ccccc1N,nt,-22.1,-4.9%,-0.6,-67.0%
Cc1ccc2c(c1)c1c3n2CC(=C2C(=O)OC(C)(C)OC2=O)NC3CCC1 (centres undefined),0.185µM*,28.5,?,-1.3,-59.0%
CCOCC(=O)Nc1c(C(=O)OCC)oc2ccccc12,-4.7%,-15.3,33.8%,-1.6,-12.6%
COc1ccccc1-c1cc(C(=O)Nc2cc(C)n(Cc3ccc(Cl)cc3)n2)no1,15.7%,-17.8,5.86µM*,-1.2,0.9%
SMILES,Pf growth 96h,Shiga toxin inh,Pf growth 48h,Cycloheximide cs,NS1 function inh
COc1cccc(NC(=O)COc2ccc3c(c2)CCC3)c1,0.0%,38.2*,28.1%,23.3*,nt
Fc1cccc(/C=N/Nc2cc(N3CCOCC3)ncn2)c1,2.33µM*,25.2*,146.9%,22.7*,12.9%
Nc1cc2c(cc1O)CCCC2,?,136.3,?,51.4*,3.5%
N#CCSc1nc2ccccc2c2nc3ccccc3n12,7.38µM*,+,?,5.1,-20.8%
O=C(CCN1C(=O)c2ccccc2S1(=O)=O)Nc1ccccc1,34.9%,-5.1,11.2%,1.3,0.7%
Cc1ccc(C2CC(c3ccco3)=NN2S(C)(=O)=O)cc1 (centres undefined),17.3%,40.1*,35.5%,28.0*,6.8%
CC1CCCN(C(=O)c2sc3cc([N+](=O)[O-])ccc3c2Cl)C1 (centres undefined),21.7%,84.8*,?,32.1*,-10.0%
COc1ccc(S(=O)(=O)c2nnn(-c3ccccc3Cl)c2N)cc1,?,-4.2,-17.2%,0.8,nt
CC(=O)c1ccc(NC(=O)c2noc(C(C)C)c2[N+](=O)[O-])cc1,10.0%,37.5,-31.2%,40.6*,nt
Cc1ccc(-n2c(C)csc2=N)cc1,436.6%,54.9*,nt,55.8*,-5.5%
Cc1ccc2nc(C3CCN(S(=O)(=O)c4ccc5ccccc5c4)CC3)[nH]c2c1,?,-9.4,?,-1.2,-88.8%
O=C(O)CCc1ccc(-c2ccccc2)n1CC(=O)O,nt,-2.9,5.4%,-1.7,12.7%
Cc1ccc(N(C(=O)c2csnn2)C(C(=O)NC2CCCCC2)c2ccccn2)cc1C (centres undefined),-8.1%,-6.9,-19.9%,-1.1,0.3%
CCOC(=O)CN(C(=O)COc1ccc2c(C)cc(=O)oc2c1)c1ccc(OCC)cc1,72.0%,-4.3,?,-1.6,-1.6%
COc1ccc(NC(=O)CCN2CCN(c3ccc(F)cc3)CC2)cc1,44.9%,-2.2,-12.6%,-2.2,1.1%
COc1cccc(N2C(=O)CC(N3CCc4ccccc43)C2=O)c1 (centres undefined),36.7%,35.0*,16.2%,23.7*,7.7%
CC(=O)Nc1ccc(C(=O)OCC(=O)Nc2ccccc2F)cc1,26.7%,14.9,8.9%,25.7,-4.5%
CCn1cc(C(=O)OCC(=O)Nc2c(C)cccc2C)c(=O)c2ccc(C)nc21,-31.4%[5.75 µM],0.8,?,2.0,nt
CC(=O)Nc1ccc(/C=N/N2C(C)CCCC2C)cc1 (centres undefined),2.0%,21.9,58.8%,15.9*,nt
S=c1[nH]nc(-c2ccco2)n1C1CCCCC1,-11.2%,10.5,10.6%,-2.3,?
COc1ccc(C(=O)N/C(=C\c2cn(C)c3ccccc23)C(=O)NCCCN2CCOCC2)cc1OC,17.0%,-0.9,-5.2%,-3.2,-8.0%
CCOCCCNC(=O)c1cc2c(-c3ccc(Cl)cc3)nn(C)c2s1,-7.2%,-13.1,nt,-4.9,-31.1%
O=C(CSc1nnc(-c2ccncc2)o1)Nc1cc(F)ccc1F,i,nt,i,nt,nt
O=C(CN1C(=O)c2ccccc2S1(=O)=O)c1ccc2c(c1)OCCCO2,1.47µM*,-26.5,?,-10.9,4.7%
Cc1ccc(-c2nnn(CC(=O)N3c4ccccc4CCc4ccccc43)n2)cc1,?,7.9,10.4µM*,-1.3,?
NC(=O)C1CCN(S(=O)(=O)Cc2ccccc2Cl)CC1,?,-7.9,-2.1%,-1.2,5.7%
